Some test systems named below: HCT-15 colon; HT29 colon; SNB-75 CNS; SNB-19 CNS; U251 CNS; PC-3 prostate; SK-MEL-5 melanoma; UACC-62 melanoma; LOX IMVI melanoma; SK-MEL-28 melanoma.
Holding throughout (test): NCI-60 one-dose screen, 48 h (100 = growth as untreated, 0 = no growth, -100 = all killed)
Common to all, as to conditions: 10 µM unless noted

Consider 10 compounds from PubChem BioAssay (NCI).

Several values for one entry are separate records, joined by “and”; a condition that tells them apart may be missing. Equal entries are not always repeated. The panel holds about 83,000 compounds, 20% with a hit somewhere; the sample as a whole holds those more often.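 Interpretation: 100, growth as untreated; towards 0, rising growth inhibition; 0, no net growth; 0 to -100, cell death. Compounds scoring below 10 were considered active.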 Activity calls are given as the source filed them.

With `c1ccc(CSc2nnc(-c3ccc4nc(-c5ccccc5)[nH]c4c3)o2)cc1`, the growth in the experiment with HCT-15 colon was 12.7% (inactive); with HT29 colon, 42.5% (inactive); with SNB-75 CNS, -51.4% (active); in the experiment on SNB-19 CNS it was 16.3% (inactive); in the experiment on U251 CNS it was 4.61% (active); with PC-3 prostate, 26.6% (inactive). Besides, the growth was 29.4% (inactive) in the experiment on SK-MEL-5 melanoma, 5.19% (active) in the experiment with UACC-62 melanoma, -43.6% (active) in the experiment on LOX IMVI melanoma and -4.76% (active) in the experiment on SK-MEL-28 melanoma.

`Cc1ccc(C(=O)C[n+]2cccc3c4ccccc4ccc32)cc1`: the growth was 56.8% (inactive) with HCT-15 colon; 12.5% (inactive) with HT29 colon; 43% (inactive) in the experiment with SNB-75 CNS; 25.9% (inactive) in the experiment with SNB-19 CNS; 17.8% (inactive) in the experiment on U251 CNS; 18.7% (inactive) in the experiment with PC-3 prostate. Further, the growth in the experiment with SK-MEL-5 melanoma was -88.8% (active); with UACC-62 melanoma it was 32.2% (inactive); in the experiment on LOX IMVI melanoma, -24.2% (active); in the experiment on SK-MEL-28 melanoma, 44.5% (inactive).

For the compound `O=C(Nc1ccc(Cl)c(C(F)(F)F)c1)N1CCN(c2cc(-c3cn(-c4ccccc4)nc3-c3cccc(O)c3)ccn2)CC1`, the growth in the experiment on HCT-15 colon was -7.34% (active); in the experiment with HT29 colon it was -35.3% (active); with SNB-75 CNS, 5.08% (active); with SNB-19 CNS, 17% (inactive); in the experiment on U251 CNS, 11.8% (inactive); in the experiment on PC-3 prostate it was 6.31% (active). Besides, the growth in the experiment on SK-MEL-5 melanoma was -97.2% (active); in the experiment on UACC-62 melanoma, -88.6% (active); in the experiment with LOX IMVI melanoma it was -76.9% (active); with SK-MEL-28 melanoma, -24.8% (active).

`CC(C)(C)OC(=O)N1CCC2(CC1)Oc1ccccc1[C@H]1CC(c3ccc(Br)cc3)=NN12`: the growth in the experiment with HCT-15 colon was 59.1% (inactive); in the experiment with HT29 colon it was 96.7% (inactive); with SNB-75 CNS, 72.8% (inactive); with SNB-19 CNS it was 78% (inactive); in the experiment on U251 CNS, 82.8% (inactive); in the experiment on PC-3 prostate it was 66.6% (inactive). The growth was 76.2% (inactive) in the experiment on SK-MEL-5 melanoma, 41.3% (inactive) in the experiment with UACC-62 melanoma, 54.2% (inactive) in the experiment with LOX IMVI melanoma and 113% (inactive) in the experiment on SK-MEL-28 melanoma.

Consider `O=C(N/N=C/c1ccc(Br)o1)c1[nH]c2ccc(Br)cc2c1-c1ccccc1`, for which the growth in the experiment on HCT-15 colon is -6.94% (active); in the experiment on HT29 colon it was -46.2% (active); in the experiment with SNB-75 CNS, -18.3% (active); with SNB-19 CNS, 0.0073% (active); in the experiment with U251 CNS, -75.3% (active); with PC-3 prostate, 7.74% (active). The growth was -78.5% (active) in the experiment on SK-MEL-5 melanoma, 5.43% (active) in the experiment on UACC-62 melanoma, -62.8% (active) with LOX IMVI melanoma and -20.9% (active) in the experiment with SK-MEL-28 melanoma.

Regarding `Cn1cc(-c2cc3nc(-c4c[nH]c5ccccc45)cc(N)n3n2)c2ccccc21`, the growth with HCT-15 colon was -73% (active); with HT29 colon, -65.3% (active); in the experiment on SNB-75 CNS it was 91.6% (inactive); in the experiment on SNB-19 CNS, 18.6% (inactive); in the experiment with U251 CNS it was -91.1% (active); in the experiment on PC-3 prostate, -69.7% (active). Moreover, the growth with SK-MEL-5 melanoma is 8.15% (active); in the experiment on UACC-62 melanoma, -88.5% (active); in the experiment on LOX IMVI melanoma it was -77.8% (active); in the experiment with SK-MEL-28 melanoma, -97.8% (active).

`CC(C)(C)c1ccc(OCc2nc3ccccc3n2-c2cccc(N)c2)cc1`: the growth with HCT-15 colon was 39.3% (inactive) and 103% (inactive); in the experiment on HT29 colon, 30.8% (inactive) and 110% (inactive); with SNB-75 CNS, 56.9% (inactive) and 120% (inactive); with SNB-19 CNS it was 75.3% (inactive) and 100% (inactive); with U251 CNS, 59.3% (inactive) and 105% (inactive); in the experiment on PC-3 prostate, 35.2% (inactive) and 99.9% (inactive). The growth in the experiment with SK-MEL-5 melanoma was 5.56% (active) and 98.9% (inactive); in the experiment on UACC-62 melanoma, 55.3% (inactive) and 98.3% (inactive); with LOX IMVI melanoma, 54.7% (inactive) and 97.9% (inactive); in the experiment with SK-MEL-28 melanoma it was 79.4% (inactive) and 121% (inactive).

`CCCCNc1ccc2c3c(cccc13)C(=O)N(c1cccc(-c3nn(-c4ccccc4)cc3-c3nc4ccccc4s3)c1)C2=O`: the growth was 108% (inactive) in the experiment with HCT-15 colon; 114% (inactive) with HT29 colon; 92.8% (inactive) with SNB-75 CNS; 106% (inactive) with SNB-19 CNS; 110% (inactive) in the experiment on U251 CNS; 87.7% (inactive) in the experiment with PC-3 prostate. Further, the growth in the experiment with SK-MEL-5 melanoma was 96.3% (inactive); with UACC-62 melanoma, 88.3% (inactive); in the experiment with LOX IMVI melanoma, 94.4% (inactive); in the experiment on SK-MEL-28 melanoma, 101% (inactive).

For the compound `O=C(CSc1nnc(-c2ccc(-c3nc4ccc(Cl)cc4[nH]3)cc2)o1)Nc1ccc(Cl)cc1`, the growth with HCT-15 colon was 8.62% (active); in the experiment with HT29 colon, 23.1% (inactive); in the experiment with SNB-75 CNS it was 2.16% (active); in the experiment with SNB-19 CNS, -8.15% (active); in the experiment with U251 CNS, -74.1% (active); in the experiment on PC-3 prostate, -24.1% (active). Further, the growth was 8.87% (active) in the experiment with SK-MEL-5 melanoma, -44.8% (active) in the experiment with UACC-62 melanoma, -92.5% (active) in the experiment with LOX IMVI melanoma and -73.6% (active) with SK-MEL-28 melanoma.

`COC(=O)c1c(C(=O)OC)c2ccc3c4ccccc4ccc3n2c1C(=O)OC`: the growth in the experiment on HCT-15 colon is 98.1% (inactive); in the experiment with HT29 colon it was 108% (inactive); with SNB-75 CNS, 95.9% (inactive); with SNB-19 CNS it was 81.1% (inactive); in the experiment with U251 CNS, 97.1% (inactive); with PC-3 prostate, 98.9% (inactive). In addition, the growth is 98.3% (inactive) in the experiment on SK-MEL-5 melanoma, 93.6% (inactive) in the experiment on UACC-62 melanoma, 104% (inactive) in the experiment with LOX IMVI melanoma and 109% (inactive) in the experiment on SK-MEL-28 melanoma.
